Data: PubChem BioAssay AID1159524 (National Center for Advancing Translational Sciences (NCATS), 2015)
The whole screen tested about 410,000 compounds, of which about 5,100 (1.2%) were called active. About 8% were inconclusive and are not listed. Calls come from the whole dose curve; tested in HEK293T cells. The full list was thinned out, with actives kept by preference.

Assay: High Throughput Screening for Foot and Mouth Disease Virus Antivirals; note: read-out not given here; nearly all actives have a fitted effect of over 45% in size
Conditions: FMDV antiviral cell-based qHTS; series mostly up to 57.9 µM; activity change, negative = inhibition: at the top concentration
% is set by controls: 0 for no effect and ±100 for the full control effect; potency is the fitted concentration of half-maximal effect.

| Structure (SMILES) | Potency | activity change, negative = inhibition |
| --- | --- | --- |
| CCCCNC(=O)CN1C(=O)NC(Cc2ccccc2)(Cc2ccccc2)C1=O |  | 20.1% (inactive) |
| COc1cccc(-n2c(=O)c3c(C)c(C(=O)N(C)C)sc3n(Cc3cccc(C)c3)c2=O)c1 |  | -16.4% (inactive) |
| C/C=C(\C)C(=O)O[C@H]1CC(C)=C2C(=O)C=C(C)C2[C@@H]2OC(=O)[C@@](C)(OC(=O)C=C(C)C)C21 (some centres undefined) |  | -2.11% (inactive) |
| CCCCC/C=C\CC1OC1CCCCCCCC(=O)O (centres undefined) |  | -2.3% [at 0.463 µM] (inactive) |
| CCN(CC)c1cc(NC2CCCCC2)c2c3c(onc13)-c1ccccc1C2=O |  | -25.1% (inactive) |
| CCc1ccc(-c2nn(-c3ccccc3)cc2CSC(=N)N)cc1 | 39.8 µM (active) |  |
| Cc1ccc(C(=O)NC2CCN(C(=O)Nc3ccc(F)cc3)CC2)cc1 |  | 0% (inactive) |
| CC1C(=O)N(Cc2ccccc2)c2ccccc2N1C(=O)c1ccccc1 (centres undefined) | 31.6 µM (active) |  |
| Fc1ccc(OCc2nn3c(Cn4nnc5ccccc54)nnc3s2)cc1 |  | -6.75% (inactive) |
| O=C(COc1ccc2ccc(=O)oc2c1)NCC(O)c1ccccc1 (centres undefined) |  | -9.08% (inactive) |
| COc1cc(NC(=O)Cn2c(=O)n(Cc3ccco3)c(=O)c3oc4ccccc4c32)cc(OC)c1 |  | -14.1% (inactive) |
| COc1cc(/C=C/C(=O)N2CCc3ccccc3C2)cc(OC)c1OC |  | -4.48% (inactive) |
| Cc1noc(C)c1-c1cc(NCc2cccnc2)ncn1 |  | 5.27% (inactive) |
| CN(C)CCc1c[nH]c2ccc(Cn3cncn3)cc12 |  | -0.17% (inactive) |
| Cc1ccccc1OCC(=O)NNC(=O)c1cc(S(=O)(=O)N(C)C)ccc1N1CCCC1 |  | -20.4% (inactive) |
| COCC(=O)Nc1cc(C(=O)N2CCCC(c3ccccc3)CC2)c2c(c1)nc(-c1ccncc1)n2C (centres undefined) |  | -6.81% (inactive) |
| CCn1c(C(=O)Nc2cc(Cl)ccc2C)cc2sc(Cl)cc21 |  | 14.9% (inactive) |
| COc1ccc(C(C(=O)NC2CCCCC2)N(C(=O)CCl)c2ccccc2Cl)cc1 (centres undefined) |  | 6.66% (inactive) |
| CCCc1ccc(-c2c(C)sc(NC(=O)c3ccnn3C)c2C#N)cc1 | 15.8 µM (active) |  |
| Nc1ncn(C2OC(CO)C(O)C2O)c(=O)n1 (centres undefined) |  | -3.39% (inactive) |
| COc1ccc(CCNC(=O)c2ccc(CS(=O)(=O)c3ccc(Br)cc3)o2)cc1OC | 31.6 µM (active) |  |
| CCC(C)C(=O)O[C@@H]1C[C@@]2(C)C(c3ccoc3)OC(=O)CC23OC2(C)O[C@@]14[C@@]1(C)C(CC(=O)OC)C5(C)CC1(O)C(O)(C5OC(=O)C1(C)OC1C)C(OC(C)=O)[C@@]34O2 (some centres undefined) |  | -13.6% (inactive) |
| O=C(/C=C/Sc1ncn[nH]1)c1ccc(Cl)cc1 | 28.2 µM (active) |  |
| CCOc1ccc(NC(=O)CC2C(=O)N(c3cccc(OC)c3)C(=O)N2C2CCCCC2)cc1 (centres undefined) |  | -13.3% (inactive) |
| COc1cc2c(=O)n(C)c3ccccc3c2cc1OC |  | -27% (inactive) |

| Structure (SMILES) | Potency | activity change, negative = inhibition |
| --- | --- | --- |
| CCCCc1nnc(NC(=O)CSc2nc(N)cc(=O)[nH]2)s1 |  | 6.16% (inactive) |
| Cn1c(=O)c(CCc2ccccc2)nc2cnc(Nc3ccccc3)nc21 |  | 21.2% (inactive) |
| Cc1c(C(=O)N2CCCC2)oc2c1-c1nn(CC(=O)NCc3ccc(OC(C)C)cc3)cc1CC2 | 28.2 µM (active) |  |
| OC[C@@H]1CN(Cc2ccncc2)C[C@H](n2cnc3c(N4CCN(c5ccccc5)CC4)ncnc32)O1 | 12.6 µM (active) |  |
| CCC(=O)Nc1ccccc1-c1nc2ccccc2n(CC(=O)Nc2ccc(C)c(C)c2)c1=O |  | -7.03% (inactive) |
| c1ccc(CC2CCN(c3nc4ccccc4n4cnnc34)CC2)cc1 |  | -18.3% (inactive) |
| O=C(Nc1ccc(S(=O)(=O)N2CCOCC2)cc1)c1ccc2ncsc2c1 |  | -22.9% (inactive) |
| O=C(c1ccccc1Oc1ccccc1)N1CCN(c2ccc(F)cc2)CC1 |  | -28% (inactive) |
| Cc1cccc(C(=O)OC(C)C(=O)NC2CCCc3ccccc32)c1O (centres undefined) |  | 18.9% (inactive) |
| CSc1nnc(NC(=O)c2nc(S(=O)(=O)Cc3ccc(C)cc3)ncc2Cl)s1 | 12.6 µM (active) |  |
| COc1ccccc1CNc1ccnc(-c2c(C)noc2C)n1 |  | -20.1% (inactive) |
| CCOC(=O)c1c(C)[nH]c(C)c1S(=O)(=O)N1CCC(C(=O)Nc2ccc(C)c(Cl)c2)CC1 |  | -14.6% (inactive) |
| Cc1nc2ccc(NC(=O)c3cccc(S(=O)(=O)N4CCOCC4)c3)cc2s1 | 31.6 µM (active) |  |
| O=c1c2ccccc2nc2n1C(CSCc1cccc(C(F)(F)F)c1)CS2 (centres undefined) | 5.62 µM (active) |  |
| COC(=O)c1ccc(CN2CCCC(C(=O)Nc3cccc(-n4cnnn4)c3)C2)cc1 (centres undefined) | 28.2 µM (active) |  |
| COc1ccc(N(Cc2ccc(N(C)C)cc2)C(=O)c2ccc(S(C)(=O)=O)cc2)cc1 |  | -1.95% (inactive) |
| COc1ccc(-c2nc3cnc(Oc4ccccc4)nc3n(Cc3cccs3)c2=O)cc1 |  | 5.33% (inactive) |
| CCOC(=O)c1c(C(C#N)C#N)cc(C)nc1C |  | 18.2% (inactive) |
| O=c1c(CCc2ccccc2)nc2cnc(N3CCNCC3)nc2n1Cc1cccs1 |  | -1.48% (inactive) |
| O=C(c1cccc(F)c1)N1CCC2(CC1)CCN(c1ccccc1)CC2 |  | -23.1% (inactive) |
| Cc1ccc(-c2ccc(C(=O)N3CCc4nnc(CNC(=O)c5ccccc5)n4CC3)cc2)cc1 |  | 9.83% (inactive) |
| Cc1ccc(CN2CCCn3nc(C(=O)NCc4ccccc4Cl)cc3C2=O)cc1 |  | -14.4% (inactive) |
| Cc1ccc(N2CCN(C(=O)c3cccs3)CC2)c(C)c1 |  | -20.8% (inactive) |
| COc1ccc(NC(C)=O)cc1NC(=O)CN1CCN(c2ccc(F)cc2)CC1 |  | -19% (inactive) |
